ERG Ets-DNA blk: qHTS for Small Molecule Inhibitors of the ERG Ets/DNA interaction | fluorescence polarization, His-ERG Ets domain / labelled DNA | Potency, µM (doses to about 76.9 µM), inactives show at the top dose FP activity, negative = inhibition, most hits filed as inhibitors | 370,000 compounds, 0.028% hits | AID 624246, 2012; active = well fitted inhibition curve with a large enough effect in the polarisation, with a control signal flat; inconclusive = small, poorly fitted or top-dose-only effect, or effect the other way, or a change in a side signal; inactive = no such curve, though single readings can be large or run the other way; the % refers to the polarisation;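 note: polarization taken with two DNA probes labelled with fluorescein and Texas red; % of control where 0% means no effect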
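His-tagged ERG Ets domain (1 uM in the protein solution; 300mM KCl, 50mM Tris-HCl, 1mM EDTA, 1mM DTT, pH 7.5) received compound, then a probe mix of 5 nM fluorescein-DNA and 100nM Texas-615-DNA. Fluorescence polarization was read for both dyes.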
B2AR arrestin: qHTS assay of beta-arrestin-biased ligands of beta2-adrenergic receptor | beta-arrestin recruitment to beta2AR, cell-based reporter | Potency, µM (doses to about 46.1 µM), for the others: at the top dose activation, hits mostly activators | 330,000 compounds, 0.02% hits;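 note: 0% = DMSO controls and full agonism = EC100 isoproterenol or metaproterenol; nearly all actives have a fitted effect of over 65% in size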
Target sequence (P07550 whole entry, looked up): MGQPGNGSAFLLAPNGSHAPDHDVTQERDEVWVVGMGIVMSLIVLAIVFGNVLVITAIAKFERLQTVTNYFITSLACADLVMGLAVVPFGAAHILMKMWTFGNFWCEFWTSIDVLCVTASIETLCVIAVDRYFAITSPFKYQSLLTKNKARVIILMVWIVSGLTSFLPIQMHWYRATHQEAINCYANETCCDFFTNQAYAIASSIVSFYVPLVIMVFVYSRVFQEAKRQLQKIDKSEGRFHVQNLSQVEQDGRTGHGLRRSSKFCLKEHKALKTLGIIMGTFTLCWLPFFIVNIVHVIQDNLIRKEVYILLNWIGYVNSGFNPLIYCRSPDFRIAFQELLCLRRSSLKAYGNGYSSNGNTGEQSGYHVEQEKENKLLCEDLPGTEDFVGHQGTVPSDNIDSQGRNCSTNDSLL
BRCA1 expr up: qHTS Assay to Identify Small Molecule Activators of BRCA1 Expression; MCF7-BRCA1-FFLuc reporter, luminescence, 48 h; response scale: scaled: vehicle 0%, 10 µM genistein 100%; Potency, µM (doses to about 46.1 µM), inactives show top-dose activation, actives largely listed as activators; 380,000 compounds, 1.1% hits; note: nearly all actives have a fitted effect of over 80% in size
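Luminescence from a BRCA1-driven firefly luciferase in MCF7 cells was the read-out, taken 15 min after substrate addition following 48 h compound exposure at 37 °C. Data were normalized to a 10 microM genistein control and DMSO vehicle.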
Mito fusion yeast: qHTS Assay for Small Molecule Inhibitors of Mitochondrial Division or Activators of Mitochondrial Fusion | S. cerevisiae fusion-defective mutant growth rescue, CellTiterGlo 48 h | Potency, µM (titrated, usually from 46.1 µM), for inactives: at the highest dose growth rescue (activation), hits mostly activators | 320,000 compounds, 0.23% hits | AID 485298, 2010; note: % of control where 0% means no effect; nearly all actives have a fitted effect of over 45% in size
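Yeast fusion mutant, YPEG (non-fermentable carbon), compound, 48 h at 37C non-permissive; CellTiterGlo added, 10 min RT, luminescence read. Rescued growth = division inhibition.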
Starred values were filed as active, the others as inactive; ? = inconclusive; / = no result shown. Most compounds without a hit are left out; they make up all but 1.2% or so of the library. Unless noted, calls come from the whole dose curve; as a rule, active = well fitted curve in the direction sought with a large enough effect; inconclusive = small, poorly fitted or top-dose-only effect, or another doubt; inactive = no such curve, though single readings can be large; an effect the other way counts as inactive or inconclusive. Potency is the fitted concentration of half-maximal effect.

SMILES	ERG Ets-DNA blk	B2AR arrestin	BRCA1 expr up	Mito fusion yeast
CC(C)c1ccc(NC(=O)C2CC3CCC2C3)cc1 (stereo not drawn)	-7%	0%	6.3µM*	-2%
S=C(NCCc1ccccc1)N1CCN(C(=S)NCCc2ccccc2)CC1	-8%	0%	16%	-3%
COc1ccc(/C(C)=N/N2CCCCC2)c(O)c1	-5%	0%	0%	1%
CCOc1ccc(/C=N/OCC(=O)Nc2ccc(OCc3ccccc3)cc2)cc1OC	8%	0%	7.9µM*	8%
C/C(=N\Nc1cc(N2CCOCC2)ncn1)c1ccccc1	-6%	1%	1.8µM*	-23%
COc1cccc2oc3cc(C#Cc4ccccn4)ccc3c(=O)c12	4%	0%	8.9µM*	-8%
Cc1nc2ncnn2c(C)c1CCC(=O)N1CCN(c2ccccc2)CC1	?	/	6%	/
COCCCC1CCN(C(=O)c2cc(COc3cc(C)ccc3C)on2)CC1	0%	0%	3.2µM*	20%
O=C(CSc1ccccc1)Nc1nccs1	11%	0%	20%	-5%
CNc1nc(-c2ccc([N+](=O)[O-])cc2)cs1	-5%	0%	10µM*	5%
O=C(Nc1ccc(Br)cc1)c1cnc[nH]1	6%	0%	13µM*	8%
O=S(=O)(NCCS(=O)(=O)N1CCN(c2cccc(Cl)c2)CC1)c1ccc(F)cc1	-3%	/	/	/
CCc1cccc(C)c1Nc1nn2c(=O)c3ccccc3nc2s1	7%	/	/	/
Cc1ccc(C2(c3noc(CN(C)Cc4cccnc4)n3)CCCC2)cc1	-8%	-1%	-8%	28µM*
CCCCn1cnc2sc(-c3ccccc3)cc2c1=O	-10%	0%	?	3%
CCOc1ccccc1Nc1sc(C(=O)c2ccc(Cl)cc2)c(N)c1S(=O)(=O)c1ccccc1	1%	/	/	/
CCCCNc1cnn(-c2ccccc2)c(=O)c1Cl	-6%	3%	?	-6%
COc1ccc(-c2nc(SC)n(C(=O)c3ccco3)n2)cc1	-4%	0%	11µM*	-2%
CCOc1ccc(-c2nc(C#N)c(NCc3ccc4c(c3)OCO4)o2)cc1	0%	-1%	4%	3%
O=C1OC(c2ccccc2)=N/C1=C\N1CCCCC1	/	0%	7.9µM*	0%
COc1cccc(N2CCN(c3cnc4ccccc4n3)CC2)c1	4%	0%	2µM*	-9%
CCc1ccc(NC(=O)N2CCC(c3ccccc3)C2)cc1 (stereo not drawn)	5%	-1%	?	17%
COc1ccc(CCNS(=O)(=O)CCNC(=O)c2ccccc2)cc1	-6%	-1%	-24%	2%
O=C(CSc1nc2c(cnn2-c2ccc(F)cc2)c(=O)[nH]1)Nc1ccc(Br)cc1	0%	/	/	/
O=c1cc(-c2ccccc2)oc2ccc(O)cc12	-6%	-1%	2.8µM*	6%
SMILES	ERG Ets-DNA blk	B2AR arrestin	BRCA1 expr up	Mito fusion yeast
CCC(NC(C)C)C(O)c1ccc(O)c2[nH]c(=O)ccc12 (stereo not drawn)	-19%	0.18µM*	4%	-3%
c1ccc(CN2CCN(c3nc4ccccc4s3)CC2)cc1	-5%	0%	?	7%
CC1CCN(S(=O)(=O)c2ccc3c(c2)N(CC(=O)NCCc2ccc(Cl)cc2)C(=O)CO3)CC1	4%	/	-58%	/
O=c1oc(Nc2cccc(Cl)c2)nc2ccccc12	16%	0%	7.1µM*	0%
CC1=NN(C(N)=S)C(=O)C1N=Nc1ccc(F)cc1 (stereo not drawn)	1%	2.5µM*	40%	28%
Cc1ccccc1N(C)S(=O)(=O)c1nnc(NC(=O)c2ccccc2F)s1	8%	0%	-1%	5.6µM*
Clc1cccc(-c2nc3ccc(Cl)cn3c2Cc2ccsc2)c1	/	/	13µM*	/
CCOc1ccc(N(CC(=O)NCc2ccccc2C)S(C)(=O)=O)cc1	12%	0%	11µM*	2%
COc1ccc(-c2cc(C(=O)Nc3cccc(Cl)c3)no2)cc1	-3%	-1%	3.2µM*	-3%
CSCc1ccc(C(=O)Nc2ccc(C(N)=O)cc2)cc1	12%	0%	5.6µM*	1%
CCCc1cc2c(=O)c(-c3ccccn3)coc2cc1OC	/	-1%	5.6µM*	15%
CCOC(=O)C1CCCN(S(=O)(=O)c2ccc(N3CCCCS3(=O)=O)cc2)C1 (stereo not drawn)	1%	/	/	/
O=C(Nc1ccc(-n2ccc(C(F)(F)F)n2)cc1)c1cccs1	13%	0%	6.3µM*	10%
Cc1ccc(S(=O)(=O)Oc2ccccc2)cc1	-3%	/	14%	/
Cc1ccc(COn2c(-c3ccc(Cl)cc3)nc3ccc([N+](=O)[O-])cc32)cc1	-2%	1%	10µM*	1%
COc1ccc2c(c1OC)C(=O)N(c1cccc(C(F)(F)F)c1)C2	-4%	0%	2.8µM*	17%
Cc1cccc(NC(=O)CN2C(=O)CSc3ccc(S(=O)(=O)N4CCCC4)cc32)c1C	1%	/	/	/
O=C(CN1C(=O)NC2(CCCCCC2)C1=O)c1ccc2c(c1)OCCO2	1%	0%	2.8µM*	8%
COc1ccccc1N1CCN(/N=C/C=C\c2ccco2)CC1	6%	0%	2.8µM*	-1%
Cc1ccc(NC(=S)NC(=O)C2CCCC2)cc1C	-4%	0%	?	-3%
O=C(/C=C/c1ccco1)NCCc1ccccc1	-2%	0%	6.3µM*	9%
Cc1ccc(NC(=S)NC(=O)c2ccc(Br)o2)c(C)c1	-9%	-1%	4µM*	6%
Cc1c(C(=O)O)cccc1-c1ccc(/C=N/Nc2ccc(Br)cc2)o1	-1%	-1%	28%	20µM*
O=S(=O)(NC1CCCC1)c1cccc(-c2nnc(-c3ccccc3)o2)c1	0%	0%	-25%	6%
N=C1/C(=C/c2ccc(OCc3ccccc3F)cc2)C(=O)N=C2SC(CC(=O)N3CCOCC3)=NN12	8%	1%	?	0%
SMILES	ERG Ets-DNA blk	B2AR arrestin	BRCA1 expr up	Mito fusion yeast
Cc1ccc(OCc2nc(C#N)c(NCc3ccc4c(c3)OCO4)o2)cc1	-4%	0%	-16%	8.9µM*
O=C(Nc1ccc(F)c(Cl)c1)C1CCCN1S(=O)(=O)c1ccc(F)cc1 (stereo not drawn)	9%	/	/	/
COc1cc2nc(CCNCc3ccccc3)nc(NC3CCN(C)CC3)c2cc1OC	/	/	-61%	/
CCOC(=O)C1CCCN(C(=O)CCc2nnc(-c3ccc(C(C)=O)s3)o2)C1 (stereo not drawn)	8%	0%	13µM*	21%
COc1cccc2oc3cc(C#CC4(O)CCCCC4)ccc3c(=O)c12	3%	0%	?	-2%
Cc1ccc2cccc(NC(=O)C(C)Oc3ccc(Cl)cc3Cl)c2n1 (stereo not drawn)	-5%	/	/	/
CS(=O)(=O)c1ccc2nc(NC(=O)c3cc([N+](=O)[O-])cc([N+](=O)[O-])c3)sc2c1	1%	0%	0%	2%
O=C(Nc1ccc2c(c1)OCO2)N1CCN(S(=O)(=O)c2ccc(Cl)cc2)CC1	-3%	0%	62%	4%
COc1ccc(CCNc2ncnc3c2cnn3-c2cc(Cl)ccc2C)cc1	4%	/	/	/
CN(Cc1ccccc1)c1nc(N)c([N+](=O)[O-])c(NCc2ccccc2)n1	-10%	-1%	-48%	11µM*
c1ccc(CSc2nnc(NC3CCCCC3)s2)cc1	/	/	3.5µM*	/
CCCCNc1ccc2c(c1)C1CC2CCN1C(=O)OCc1ccccc1 (stereo not drawn)	-6%	/	8.9µM*	/

Source: PubChem (National Center for Advancing Translational Sciences (NCATS))
